# PERK inh = human PERK inhibition, primary cell-based screen; AID 1416; Q9NZJ5; CHO PERK-DD fusion, SEAP luminescence translation reporter; actives 0.17% (n = 220,000); inhibition, % at 5.6 µM;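 active means inhibition above the mean inhibition of all tested compounds plus 3 SD, set separately per screening campaign, cut at about 2.9% in these data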;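 further: PERK kinase domain activated by AP20187 dimerizer at 100 nM; 0% = DMSO with dimerizer and 100% = rapamycin at 8.4 µM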
# NALP3 yeast inh = inhibitors of NALP3 inflammasome in yeast; Yeast reconstituted NLRP3/ASC/caspase-1, beta-gal luminescence, 24 h; inhibition, % at 10 µM; actives 0.39% (n = 330,000); AID 2825;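 active means inhibition of 50% or more; inactive means inhibition below 50%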;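 further: plate controls were induced DMSO wells for no effect and uninduced yeast grown without galactose for full effect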
# CR mimetic SO = lowers age-related superoxide in aged yeast cells; S. cerevisiae aged cells, superoxide DHE fluorescence; active compounds read low; superoxide response (% of plate mean), % at 10 µM; actives 0.18% (n = 330,000); AID 2690;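 active means superoxide response under a set limit, about three screen SD below normal, cut at about 65% in these data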;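 further: yeast aged for seven days with compound at 30 °C before DHE staining; 100% = average MFI of all compound-treated wells on the plate with controls excluded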
# Rce1 inh = yeast Ras-converting enzyme inhibition | Q03530 | yeast membranes, quenched prenylated peptide cleavage fluorescence | calls only | actives 0.27% (n = 290,000) | AID 2563;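 active means fall in fluorescence gain of 50% or more versus controls, with final raw signal at or below 3038400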;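 further: plate controls were neutral control wells for no effect and wells lacking membranes for full effect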
# NALP1 inh = blocks the NALP1 inflammasome reconstituted in yeast; S. cerevisiae NALP1/ASC/caspase-1 growth, X-gal OD620, 72 h; inhibition, % at 10 µM; actives 0.61% (n = 280,000); in the data active means inhibition mostly above about 24%, no sharp cut-off; inactive means mostly below about 32%
# V-ATPase pH = alters yeast V-ATPase proton transport; S. cerevisiae, pHLuorin cytosolic pH fluorescence; response, % at 10 µM; actives 0.37% (n = 350,000); AID 504577; in the data active means response mostly above about 7.3%, no sharp cut-off; inactive means mostly below about 5.4%; further: actives read high
# Starred values were filed as active, the others as inactive; i = inactive; nt = not tested or not shown; + = active, no number. The list is not random: actives were taken first. Their share in the collection is about 1.6%.
SMILES,PERK inh,NALP3 yeast inh,CR mimetic SO,Rce1 inh,NALP1 inh,V-ATPase pH
CC(=O)c1ccc(Nc2cc(C)nc3c(C)cccc23)cc1,-1,10,97,i,28*,1
CC(C)Oc1ccc(CCC(=O)NNC(=O)CCC(=O)O)cc1,3.1*,-17,96,i,-3,-1
O=C(C(Cc1ccccc1)N1C(=O)c2ccccc2C1=O)N1c2ccccc2CCc2ccccc21 (stereo unspecified),0,13,89,+,12,1
Cc1ccc(CN2CCC(c3cc(-c4ccc(Cl)cc4)n[nH]3)CC2)cc1,nt,41,94,i,35*,2
CCOC(=O)C1(CCOC)CCCCC1=O (stereo unspecified),nt,nt,nt,nt,nt,0
CCN(CC)C(=O)C1=C(C)N(CCCOC)C(=O)C(CC(=O)NCCCCc2ccccc2)C1 (stereo unspecified),nt,nt,nt,nt,nt,-1
NC(=S)N/N=C/c1ccc(/C=N/NC(N)=S)cc1,3.5*,12,84,i,-17,1
Cc1ccccc1SCC(=O)Nc1cc(C(F)(F)F)ccc1N1CCOCC1,nt,10,119,i,nt,0
CC1CCCC(NC(=O)CSc2nnc(-c3cccnc3)o2)C1C (stereo unspecified),nt,nt,nt,nt,nt,1
O=C(Nc1cccc(C(F)(F)F)c1)Oc1ccc(Cl)c2cccnc12,1,nt,92,i,48*,3
Nc1c2c(nc3ccc(Br)cc13)N(Cc1ccccc1)CC2,-1,16,87,i,56*,0
O=C(/C(=C/c1ccccc1)n1cncn1)c1ccc(Cl)cc1Cl,0,32,88,i,43*,0
O=C1CN(C(=O)NCC(=O)N2CCCC2)c2ccccc2N1,nt,15,79,+,-43,-5
Fc1ccccc1NC(=S)NCCc1cccc(Cl)c1,nt,16,93,i,30*,5
CC(=O)N1CCOC12CCN(Cc1ccccc1)CC2,nt,nt,nt,nt,nt,1
COc1ccc(CNC(=O)C(=O)NCc2cccnc2)cc1,1,18,95,i,28*,-6
CC(=O)CSc1nc(-c2cccs2)c(C#N)c(=O)[nH]1,1,7,nt,i,36*,1
CC1(C)Cc2c(sc(NC(=O)COc3cccc4ccccc34)c2C#N)C(C)(C)N1,0,25,96,i,17,0
COc1ccc(C(C)=NOC(=O)c2c(-c3ccccc3Cl)noc2C)cc1CN1CCOCC1,nt,nt,nt,nt,nt,-4
COC(C/C=C/C(=O)[C@H](C)OCc1ccccc1)OC,nt,11,nt,+,nt,-4
OC(COc1ccc(OCc2ccccc2)cc1)CN1CCOCC1 (stereo unspecified),1,22,96,i,39*,3
CC(NC(=O)N(Cc1ccccc1)Cc1ccc2c(c1)OCO2)(C(F)(F)F)C(F)(F)F,0,19,96,i,6,1
CCn1c(=O)c(-c2ccccc2)c(O)c2ccccc21,0,-7,95,+,-28,-2
COCCN(C(=O)COC(=O)C12CC3CC(CC(O)(C3)C1)C2)c1c(N)n(Cc2ccccc2)c(=O)[nH]c1=O,nt,nt,nt,nt,nt,1
Cc1cccc(C)c1NC(=O)CCCN1CC(C)OC(C)C1 (stereo unspecified),3.2*,26,81,i,15,0
SMILES,PERK inh,NALP3 yeast inh,CR mimetic SO,Rce1 inh,NALP1 inh,V-ATPase pH
CC(=O)Nc1ccc(OCc2cn(CC(=O)c3ccc(O)cc3)nn2)cc1,nt,nt,nt,nt,nt,1
CNC(=O)CN1C(=O)CSc2ncccc21,2,-2,104,i,41*,-1
Cc1ccn(CCC(=O)N2CCCC(N3CCN(c4ccccc4C)CC3)C2)n1 (stereo unspecified),nt,nt,nt,nt,nt,1
S=c1[nH]nc(-c2ccccc2)o1,0,12,97,+,-12,-2
COC(=O)c1c(N2C(=O)CC(Sc3ccccc3C(=O)O)C2=O)sc(C)c1C (stereo unspecified),0,1,90,i,22*,-2
O=S(=O)(c1ccccc1)N1CCN=C1SCc1ccc(Cl)c(Cl)c1,0,26,95,i,36,37*
O=C(COC(=O)C1CCC1)Nc1ccccc1Sc1ccccc1,2,9,114,i,11,-2
Cc1cccc2cc(C#N)c(NCCNC(=O)c3ccccc3)nc12,nt,nt,nt,nt,nt,0
CC1=C(C(=O)N2CCOCC2)CC(CC(=O)NC2CCCCC2)C(=O)N1Cc1ccc(F)cc1 (stereo unspecified),nt,nt,nt,nt,nt,0
O=C(COC(=O)c1ccc([N+](=O)[O-])s1)c1ccc[nH]1,nt,36,140,nt,nt,39*
C[C@@H]1CN([C@H](C)CO)C(=O)CCCn2nncc2CO[C@@H]1CN(C)C(=O)NC1CCCCC1,nt,nt,nt,nt,nt,-1
Cc1nc(N2CCCCC2)c2c(C)c(C(=O)Nc3ccccc3C(F)(F)F)sc2n1,1,24,106,+,11,3
Cc1c(C(=O)Nc2nc3ccccc3[nH]2)oc2ccc(Br)cc12,0,-11,112,i,5,-2
COc1ccc(CN2C(=O)C(CC(=O)NCCCCc3ccccc3)CC(C(=O)N(C)C)=C2C)cc1 (stereo unspecified),nt,nt,nt,nt,nt,1
O=C(Nc1ncccc1O)c1ccc(Oc2ccccc2)cc1,nt,33,122,i,43*,4
COc1ccc(CN(CCCn2cnc3c(OC)ncnc32)CCCn2cnc3c(OC)ncnc32)cc1,nt,nt,nt,nt,nt,2
CCOc1cc(N2CCOCC2)c(OCC)cc1NC(=O)c1oc2ccccc2c1C,0,7,93,i,0,1
CCCCSCCCNC(=O)Nc1cccc(OC)c1,2,13,89,i,40*,-1
COc1ccc(C(=O)NCC(C)(C)N2CCOCC2)cc1S(=O)(=O)NCc1ccc(Cl)cc1,nt,nt,nt,nt,nt,21*
Cc1ccc(OCC(O)Cn2c3ccccc3c3ccccc32)cc1 (stereo unspecified),1,5,100,i,8,0
CC(C)C(NC(=O)c1ccccc1)C(=O)NCC(c1ccccc1)N(C)C (stereo unspecified),0,0,108,i,15,-2
COc1ccc2nc(N3CCCC3)c(C#N)cc2c1,1,3,96,i,8,11*
Cc1cn([C@H]2C[C@H](O)[C@@H](CNC/C=C/c3ccccc3[N+](=O)[O-])O2)c(=O)[nH]c1=O,nt,nt,nt,nt,nt,0
COc1ccc(-n2cccc2C=O)cc1,1,10,88,i,20,-1
COc1cc(/C=C/C(=O)c2ccc(Cl)s2)cc(OC)c1O,0,-2,89,i,57,-4
C#C[C@]1(O)CC[C@H]2[C@@H]3CCC4=CC(=O)CC[C@@H]4[C@H]3CC[C@@]21C,nt,25,97,i,nt,25*
O=C(C[C@H]1C(=O)N(C2CCCCC2)C[C@@H]1c1ccccc1)Nc1ccc(Br)cc1,nt,nt,nt,nt,nt,1

# Assay outcomes deposited in PubChem BioAssay by several laboratories.
